# Source: PubChem BioAssay AID504332 (National Center for Advancing Translational Sciences (NCATS), 2011)
# In all, about 350,000 compounds went through this assay and about 31,000 (8.9%) were called active. Roughly 15% stayed inconclusive and do not appear here. Calls come from the whole dose curve; as a rule, active = well fitted inhibition curve with a large enough effect; inconclusive = small, poorly fitted or top-dose-only effect; inactive = no such curve, though single readings can be large or run the other way. The sample as a whole holds a higher share of actives than the screen did.
# Target: Histone-lysine N-methyltransferase EHMT2 (Homo sapiens) (UniProt Q96KQ7)
# Sequence (Q96KQ7 913-1193 limits assumed): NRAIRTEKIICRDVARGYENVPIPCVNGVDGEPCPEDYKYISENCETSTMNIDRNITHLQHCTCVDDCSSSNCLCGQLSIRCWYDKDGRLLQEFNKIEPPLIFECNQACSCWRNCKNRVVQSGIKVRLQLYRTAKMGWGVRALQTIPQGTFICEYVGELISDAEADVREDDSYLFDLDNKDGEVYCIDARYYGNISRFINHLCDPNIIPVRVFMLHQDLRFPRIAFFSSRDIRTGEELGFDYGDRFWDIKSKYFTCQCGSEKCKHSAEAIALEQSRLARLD
# Experiment: qHTS Assay for Inhibitors of Histone Lysine Methyltransferase G9a; note: nearly all actives have a fitted effect of over 75% in size
# Settings: G9a H3K9 monomethylation, AlphaScreen, 2 h; series mostly up to 59 µM; activity, negative = inhibition: at the top concentration
# Procedure, shortened: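 G9a (20 nM) preincubated 15 min RT with compounds, then 500 nM biotinylated H3K9 peptide and 20 uM SAM added; 2 h RT reaction. Monomethyl-H3K9 product detected by AlphaScreen with anti-H3K9me1 antibody, streptavidin donor and anti-rabbit IgG acceptor beads.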
# % is set by controls: 0 for no effect and ±100 for the full control effect; potency is the fitted concentration of half-maximal effect.
SMILES,"activity, negative = inhibition",Potency
COC(=O)c1ccc(OCC(=O)NC(C)(C)C)cc1,4.75% [at 102 µM] (inactive),–
C=CCn1c(C23CC4CC(CC(C4)C2)C3)n[nH]c1=S,–,3.16 µM (active)
CCOc1ccccc1C(=O)Nc1ccc2c(c1)N(C)C(=O)c1ccccc1S2,-5.64% (inactive),–
CC1=C(C(N)=O)C(c2ccc3c(c2)OCO3)n2nc(-c3cccc(C)c3)nc2N1 (stereo not drawn),–,0.355 µM (active)
CCc1nn(CCCC(=O)NCc2ccccc2OC)c(=O)c2cc3occc3n12,9.29% (inactive),–
Cc1cccc(Nc2nc(C)nc(N)c2S(=O)(=O)c2ccccc2)c1,4.77% (inactive),–
Cc1cc(C)nc(NC(=O)C(C)N2C(=O)c3ccccc3C2=O)n1 (stereo not drawn),-3.61% [at 102 µM] (inactive),–
O=C(CSc1nc2ccccc2c(=O)n1-c1ccc(F)cc1)NC1CC1,7.18% [at 0.501 µM] (inactive),–
CC(=O)Nc1ccc(NC(=O)C(NS(=O)(=O)c2ccc3c(c2)OCCO3)C(C)C)cc1 (stereo not drawn),15.5% [at 12.7 µM] (inactive),–
O=c1c2ccccc2c(-c2ccc(F)cc2)nn1-c1ccc(C(F)(F)F)cc1,28.6% (inactive),–
Cc1ccc2nc(COc3ccccc3NC(=O)Nc3ccc(F)c(Cl)c3)cc(=O)n2c1,7.81% (inactive),–
Cc1cccc(C(=O)N2CCCC(Nc3ccc(C(C)C)cc3)C2)n1 (stereo not drawn),–,56.2 µM (active)
COc1ccccc1-c1nnc(C2CCN(C(=O)c3ccc(Cl)cc3)CC2)o1,0.515% (inactive),–
CCC1CN(S(=O)(=O)c2cc(-c3cc(C)no3)ccc2C)c2cc(C)ccc2O1 (stereo not drawn),6.83% (inactive),–
CN(C(=O)COC(=O)c1cc(-c2ccco2)nc2ccccc12)C1CCS(=O)(=O)C1 (stereo not drawn),–,2.51 µM (active)
CC(NC(=O)C(=O)Nc1nccs1)c1ccccc1 (stereo not drawn),–,50.1 µM (active)
CN1CCN(C(CNC(=O)c2ccccc2F)c2ccc3c(c2)OCO3)CC1 (stereo not drawn),-31.5% (inactive),–
CCCCNC(=O)c1cc(-c2ccc(Cl)c(Cl)c2)on1,8.77% (inactive),–
N#Cc1cccc(NC(=O)C2CCCN(C(=O)c3ccc(Cl)cc3)C2)c1 (stereo not drawn),10.9% [at 12.7 µM] (inactive),–
COC(=O)c1ccc2c(C(C)(C)O)c(C(C)(C)O)[nH]c2c1,-11.7% [at 102 µM] (inactive),–

SMILES,"activity, negative = inhibition",Potency
COc1ccc(CNC(=O)c2cc3cccc(OC)c3oc2=O)cc1,3.39% (inactive),–
COc1ccccc1CC(=O)NCCc1c[nH]c2ccccc12,-1.18% [at 102 µM] (inactive),–
Cc1nc2ccc(NC(=S)N3CCC(C)CC3)cc2nc1C,–,44.7 µM (active)
COc1ccccc1C(=O)Nc1ccc(OCC(=O)N2CCCCC2)cc1,11.7% [at 2.33 µM] (inactive),–
CN1C(=O)C(CC(=O)Nc2ccccc2)S/C1=N/c1nccs1 (stereo not drawn),19.4% [at 102 µM] (inactive),–
O=C(CNC(=O)c1cccnc1)N/N=C/c1cc(Br)c(O)c(Br)c1,-7.91% [at 102 µM] (inactive),–
O=C(O)c1ccccc1-c1ccccc1C(=O)Nc1nccs1,2.15% (inactive),–
CC(=O)Nc1ccc(NC(=O)C2CCCN(S(=O)(=O)c3ccc4c(c3)CCCC(=O)N4)C2)cc1 (stereo not drawn),-26.3% (inactive),–
COc1cc(C2NC(=O)NC(c3ccccc3)=C2C(C)=O)c(Br)cc1OCC(N)=O (stereo not drawn),13.9% (inactive),–
Cc1oc2c(c1C(=O)N1CCOCC1)C(=O)c1ccccc1C2=O,-50.2% (inactive),–
CCOCCCNC(=O)c1c(NC(=O)Cc2coc3ccc(C)cc23)sc2c1CCC2,-21.4% (inactive),–
CCCCNC(=S)N/N=C1\CCCCc2ccccc21,21.8% (inactive),–
C#CCOCCOCCOCCNc1nc(N2CCN(C(=O)Cn3cc(CCCCN)nn3)CC2)nc(N2CCN(C(=O)[C@H](CCCCN)n3cc(CCC(=O)O)nn3)CC2)n1,5.8% [at 2.33 µM] (inactive),–
N#Cc1ccc(OCC(=O)NC(=O)NC2CCS(=O)(=O)C2)cc1 (stereo not drawn),-2.17% [at 12.7 µM] (inactive),–
O=C(N/N=C/c1ccc2c(c1)OCO2)C(=O)N1CCCC1,5.14% [at 102 µM] (inactive),–
COC(=O)N1CCC2(CCCN(Cc3ccccc3OC)C2)CC1,2.95% [at 12.7 µM] (inactive),–
O=C(Cc1ccc(S(=O)(=O)N2CCOCC2)s1)N1CCN(c2ccc(C(F)(F)F)cc2[N+](=O)[O-])CC1,5.52% [at 0.501 µM] (inactive),–
Cc1ccsc1-c1cc(C(=O)O)c2c(ccc3ccccc32)n1,-17.8% (inactive),–
CCOC(=O)C(Sc1ncc(C#N)c(N)n1)C(C)C (stereo not drawn),–,39.8 µM (active)
CC(=O)NCC(=O)NC1CCCc2c1cnn2-c1ccccc1F (stereo not drawn),11.3% [at 0.501 µM] (inactive),–

SMILES,"activity, negative = inhibition",Potency
CCCCCCn1nnc2sc(-c3ccccc3)cc2c1=O,51.4% (inactive),–
CCSc1ccccc1C(=O)Nc1ccc2c(c1)OCO2,–,3.98 µM (active)
Cc1ccc(C)c(Oc2c(C(F)(F)F)oc3c(CN4CCN(C)CC4)c(O)ccc3c2=O)c1,-27.1% (inactive),–
CC1(C)O[C@@H]2CC3C4C[C@H](F)C5=CC(=O)C=CC5(C)C4C(O)CC3(C)[C@]2(C(=O)CO)O1 (stereo partly drawn),-17.2% (inactive),–
COc1ccccc1CNC(=O)CCCCn1c(=O)c2ccccc2n(CC(=O)Nc2cc(Cl)ccc2C)c1=O,-19.7% (inactive),–
C/C(=C/c1ccccc1)C(=O)N1CCN(c2ccccc2)CC1,-3.56% [at 102 µM] (inactive),–
Cc1ccc2oc(=O)c3cnn(CC(=O)NCc4ccccc4Cl)c3c2c1,11.1% (inactive),–
O=C(O)/C=C/c1ccc(OCCCF)cc1,0.243% [at 102 µM] (inactive),–
Cc1ccc(S(=O)(=O)CC(=O)Nc2sc(C)c(C)c2C(N)=O)cc1,-22.4% [at 0.501 µM] (inactive),–
C#CCOc1ccc(/C=C2/C(=O)ON=C2C)cc1OCC,–,39.8 µM (active)
CCCN(CCC)C(=O)Cn1c(=O)n(-c2ccc(Cl)cc2)c(=O)c2c3c(sc21)CCCCC3,8.07% (inactive),–
COc1ccc(NC(=O)Cn2c(-c3ccc(OC)cc3)cn(-c3ccc(C)cc3)c2=O)cc1,-31.1% [at 12.7 µM] (inactive),–
CCCCn1c(N)c(N(CCOC)C(=O)c2sc3ccccc3c2Cl)c(=O)[nH]c1=O,0.384% [at 0.501 µM] (inactive),–
CCN(CC(=O)Nc1c(F)cccc1F)C(=O)c1ccc(S(=O)(=O)N2CCCCC2)cc1,0.134% [at 12.7 µM] (inactive),–
Cc1ccc(C(=O)N/C(=C\c2cn(C)c3ccccc23)C(=O)N2CCN(C)CC2)cc1,–,79.4 µM (active)
CN(C(=O)CSc1nnc(-c2ccc(C(C)(C)C)cc2)n1C)C1CCS(=O)(=O)C1 (stereo not drawn),1.39% [at 12.7 µM] (inactive),–
Cc1ccc(C(=O)Nc2cccc3ncccc23)cc1[N+](=O)[O-],35.3% [at 12.7 µM] (inactive),–
CCC1Nc2ncnc(N3CCN(c4ccccc4)CC3)c2N(Cc2ccc(Cl)cc2)C1=O (stereo not drawn),3.93% [at 2.33 µM] (inactive),–
